Inconclusive results are not listed. Entries that show only a call come without a potency. Active and inactive are the calls of the source. Unless noted, calls come from the whole dose curve.
Key:
[1] = Nuclear factor erythroid 2-related factor 2/antioxidant responsive element (Nrf2/ARE) small molecule agonists: qHTS cell viability counter screen in human keratinocytes (AID 1919968; active = well fitted curve in the direction sought with a large enough effect in the repeat runs; an effect the other way counts as inactive or inconclusive; note: nearly all actives have a fitted effect of over 55% in size)
Procedure, shortened: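 Cytotoxicity was multiplexed with the Nrf2/ARE luciferase assay in the same wells. Stably transfected HaCaT keratinocytes were treated with test compounds for 23 h at 37 C. Cell viability was then measured by CellTiter-Fluor fluorescence.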

[2] = Nuclear factor erythroid 2-related factor 2/antioxidant responsive element (Nrf2/ARE) small molecule agonists: luciferase reporter gene qHTS assay in human keratinocytes (AID 1919969); note: nearly all actives have a fitted effect of over 35% in size; note: potency is the fitted concentration of half-maximal effect
[3] = target: Gonadotropin-releasing hormone receptor (Homo sapiens) (UniProt P30968); assay: Human gonadotropin-releasing hormone receptor (GnRHR) small molecule agonists, calcium flux assay in GnRHR-HEK293 cells (AID 1920063); note: nearly all actives have a fitted effect of over 35% in size
Procedure, shortened: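 Agonist activity was measured as intracellular calcium flux in HEK293 cells engineered to stably express human GnRHR. After dye loading for 1 hour at 37 C, compounds in DMSO were added and fluorescence was followed for 3 minutes.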

[4] = target: KiSS-1 receptor (Homo sapiens) (UniProt Q969F8); assay: Human kisspeptin (KISS1R) small molecule agonists, calcium flux assay in KISS1R-HEK293 cells (AID 1920064; active = well fitted curve in the direction sought with a large enough effect in the repeat runs; an effect the other way counts as inactive or inconclusive)
Procedure, shortened: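 Agonist activity is monitored as intracellular calcium rise in engineered HEK293 cells carrying human KISS1R. Cells are dye-loaded for 1 h at 37 C before compound addition, and fluorescence is recorded for 3 min.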

[5] = G protein-coupled receptor (GPCR) small molecule agonists, calcium flux assay: HEK293 wild type cell line counter screen (AID 1920065)
Procedure, shortened: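 Seed cells, incubate 18 h (37 C, 5% CO2); add calcium dye, 1 h at 37 C; pin-transfer compounds, ATP control or DMSO; read fluorescence 480/540 nm each second for 3 min.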

[6] = p53 small molecule agonists, cell-based qHTS assay with human liver microsomes (AID 1963577);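 note: p53 response element beta-lactamase reporter cells with liver microsomes plus NADPH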
Procedure, shortened: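 16 h, 37 C exposure of p53RE-bla cells to compounds with human liver microsomes and NADPH (0.5 mg/mL final each); detection via LiveBLAzer mixture, 2 h dark at room temperature.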

[7] = p53 small molecule agonists, cell-based qHTS assay with rat liver microsomes (AID 1963578)
Procedure, shortened: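 With rat liver microsomes and NADPH present (0.5 mg/mL final each), p53RE-bla cells are treated with compound for 16 h at 37 C. LiveBLAzer detection mixture is then applied for 2 h at room temperature in the dark.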

[8] = p53 small molecule agonists, cell-based qHTS assay with human liver microsomes: qHTS cell viability counter screen (AID 1963579); note: nearly all actives have a fitted effect of over 45% in size
Procedure, shortened: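 In this multiplexed counter screen, the reporter plates were subsequently treated with CellTiter-Glo so that cell viability, reflected by luminescence, could be recorded for p53RE-bla cells dosed 16 h with compounds under microsomal activation (HLM and NADPH).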

[9] = p53 small molecule agonists, cell-based qHTS assay with rat liver microsomes: qHTS cell viability counter screen (AID 1963580); note: nearly all actives have a fitted effect of over 45% in size
Procedure, shortened: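 After the beta-lactamase ratio was read, CellTiter-Glo was added to the same wells and luminescence measured at 30 min; cells had been treated 16 h at 37 C with compounds, rat liver microsomes and NADPH (0.5 mg/mL final each).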

[10] = target: 5-hydroxytryptamine receptor 2A (Homo sapiens) (UniProt P28223); assay: 5-hydroxytryptamine receptor 2A (HTR2A) small molecule antagonists, cell-based qHTS assay (AID 1963586); note: nearly all actives have a fitted effect of over 45% in size; note: potency is the fitted concentration of half-maximal effect
Procedure, shortened: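 CHO cells stably expressing human HTR2A were plated for 18 h at 37 C, then loaded with calcium dye for 1 h. Compounds were preincubated 5 min at room temperature before DOI (4 nM solution) was added. Kinetic fluorescence was read for 3 min.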

[11] = target: 5-hydroxytryptamine receptor 2A (Homo sapiens) (UniProt P28223); assay: 5-hydroxytryptamine receptor 2A (HTR2A) small molecule agonists, cell-based qHTS assay (AID 1963587); note: nearly all actives have a fitted effect of over 30% in size
Procedure, shortened: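 CHO cells stably expressing human HTR2A, plated 18 h, loaded with calcium dye 1 h at 37 C. Agonist mode: compounds added and intracellular calcium fluorescence recorded kinetically for 2 min at 1 sec intervals.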

[12] = target: Muscarinic acetylcholine receptor M1 (Homo sapiens) (UniProt P11229); assay: Cholinergic receptor muscarinic 1 (CHRM1) small molecule antagonists, cell-based qHTS assay (AID 1963588); note: nearly all actives have a fitted effect of over 40% in size
Procedure, shortened: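 Compounds were tested at 15 concentrations in three independent runs. Dye-loaded CHRM1-CHO cells were exposed 5 min at room temperature before stimulation by acetylcholine added at 50nM. Intracellular calcium was read kinetically on FDSS for 3 min.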

[13] = target: Muscarinic acetylcholine receptor M1 (Homo sapiens) (UniProt P11229); assay: Cholinergic receptor muscarinic 1 (CHRM1) small molecule agonists, cell-based qHTS assay (AID 1963589); note: nearly all actives have a fitted effect of over 35% in size
Procedure, shortened: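 Cells were plated and incubated 18 h at 37 C/5% CO2, loaded with calcium dye for 1 h at 37 C, then treated with compounds in DMSO. Fluorescence was recorded kinetically at 1 sec intervals.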

[14] = cAMP Responsive Elements (CRE) small molecule agonists, cell-based qHTS assay (AID 1963590)
Procedure, shortened: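 Cells carrying a CRE-driven beta-lactamase reporter (HEK 293T) are seeded, incubated overnight (18 h), and treated with test compounds for 3 h at 37 C; reporter activity is then detected with a FRET substrate after 2 h at room temperature.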

[15] = cAMP Responsive Elements (CRE) small molecule antagonists, cell-based qHTS assay (AID 1963591; active = well fitted inhibition curve with a large enough effect in the signal ratio in the repeat runs, not every such curve was filed as active; the % refers to the signal ratio)
Procedure, shortened: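 Cells (CRE-bla HEK 293T, DMEM with 10% dialyzed FBS and 25 mM HEPES) are seeded and incubated 18 h. Compounds are added with NKH477 agonist at 0.25 uM final for 3 h, then FRET substrate for 2 h.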

[16] = target: Beta-2 adrenergic receptor (Homo sapiens) (UniProt P07550); assay: Adrenergic beta2 receptor (ADRB2) small molecule antagonists, cell-based qHTS assay (AID 1963592); note: series mostly up to about 92 µM; nearly all actives have a fitted effect of over 50% in size
Procedure, shortened: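 Assay format: CHO-ADRB2 cells, 18-20hr seeding at 37C/5% CO2, then compound plus 1nM isoproterenol agonist mix for 0.5hr RT. Homogeneous time-resolved fluorescence cAMP detection after 1hr, expressed as 665/615 nm ratio.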

[17] = target: D(2) dopamine receptor (Homo sapiens) (UniProt P14416); assay: Dopamine D2 receptor (DRD2) small molecule agonists, cell-based qHTS assay (AID 1963594); note: nearly all actives have a fitted effect of over 35% in size; note: potency is the fitted concentration of half-maximal effect
Procedure, shortened: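 HEK293 cells stably expressing human DRD2, pre-treated with PDE inhibitor Ro20-1724 (0.1 mM final) and compound 10 min at room temperature, then stimulated with NKH477 (200nM […]) for 30 min. cAMP read by HTRF (665/620 nm).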

[18] = target: D(2) dopamine receptor (Homo sapiens) (UniProt P14416); assay: Dopamine D2 receptor (DRD2) small molecule antagonists, cell-based qHTS assay (AID 1963595; active = well fitted inhibition curve with a large enough effect in the signal ratio in the repeat runs, with a control signal flat; the % refers to the signal ratio; note: potency is the fitted concentration of half-maximal effect)
Procedure, shortened: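 DRD2-HEK293; 0.1 mM Ro20-1724; cpd 10 min RT; NKH477 200 nM + quinpirole 12 nM, 30 min RT; HTRF cAMP (cAMP-d2/anti-cAMP cryptate), 665/620 nm ratio after 1 h.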

[19] = p53 small molecule agonists, cell-based qHTS assay (AID 1963582; active = well fitted activation curve with a large enough effect in the signal ratio in the repeat runs, not every such curve was filed as active; the % refers to the signal ratio)
Procedure, shortened: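 Cells carrying a p53-responsive bla reporter are treated with test compounds for 16 h at 37 C; beta-lactamase activity is then detected with LiveBLAzer B/G FRET substrate after 2 h at room temperature.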

[20] = p53 small molecule agonists, cell-based qHTS assay: qHTS cell viability counter screen (AID 1963581); note: nearly all actives have a fitted effect of over 45% in size
Procedure, shortened: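 Viability was counter-screened in parallel with the p53 agonist reporter by measuring intracellular ATP luminescence in the same HCT-116 p53RE-bla wells after 16 h compound treatment at 37 C.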

D(2) dopamine receptor (Homo sapiens), sequence (P14416 whole entry, looked up): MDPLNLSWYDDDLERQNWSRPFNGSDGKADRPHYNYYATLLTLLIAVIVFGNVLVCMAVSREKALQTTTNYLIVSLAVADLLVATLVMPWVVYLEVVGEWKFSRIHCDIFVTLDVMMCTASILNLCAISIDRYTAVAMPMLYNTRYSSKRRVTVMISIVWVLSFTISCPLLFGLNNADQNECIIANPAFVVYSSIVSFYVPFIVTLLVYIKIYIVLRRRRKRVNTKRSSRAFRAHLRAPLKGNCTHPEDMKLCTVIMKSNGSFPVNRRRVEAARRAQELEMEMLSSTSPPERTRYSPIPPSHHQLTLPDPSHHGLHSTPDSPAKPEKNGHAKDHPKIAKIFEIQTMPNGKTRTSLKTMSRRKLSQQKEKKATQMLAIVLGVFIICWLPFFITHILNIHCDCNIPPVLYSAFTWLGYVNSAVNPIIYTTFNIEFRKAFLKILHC
5-hydroxytryptamine receptor 2A (Homo sapiens), sequence (P28223 whole entry, looked up): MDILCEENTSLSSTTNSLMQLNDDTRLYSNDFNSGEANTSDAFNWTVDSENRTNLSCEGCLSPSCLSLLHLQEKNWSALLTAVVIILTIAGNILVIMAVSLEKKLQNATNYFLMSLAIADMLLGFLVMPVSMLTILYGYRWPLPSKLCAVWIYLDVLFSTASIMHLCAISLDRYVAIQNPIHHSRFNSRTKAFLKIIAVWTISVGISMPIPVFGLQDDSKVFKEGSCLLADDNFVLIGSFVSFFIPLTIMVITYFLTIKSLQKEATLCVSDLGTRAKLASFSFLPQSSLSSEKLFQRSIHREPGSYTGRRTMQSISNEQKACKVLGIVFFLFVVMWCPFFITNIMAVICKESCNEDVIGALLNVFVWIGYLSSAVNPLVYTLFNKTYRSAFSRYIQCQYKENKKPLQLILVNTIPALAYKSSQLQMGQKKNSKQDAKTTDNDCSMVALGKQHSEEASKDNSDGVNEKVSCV
KiSS-1 receptor (Homo sapiens), sequence (Q969F8 whole entry, looked up): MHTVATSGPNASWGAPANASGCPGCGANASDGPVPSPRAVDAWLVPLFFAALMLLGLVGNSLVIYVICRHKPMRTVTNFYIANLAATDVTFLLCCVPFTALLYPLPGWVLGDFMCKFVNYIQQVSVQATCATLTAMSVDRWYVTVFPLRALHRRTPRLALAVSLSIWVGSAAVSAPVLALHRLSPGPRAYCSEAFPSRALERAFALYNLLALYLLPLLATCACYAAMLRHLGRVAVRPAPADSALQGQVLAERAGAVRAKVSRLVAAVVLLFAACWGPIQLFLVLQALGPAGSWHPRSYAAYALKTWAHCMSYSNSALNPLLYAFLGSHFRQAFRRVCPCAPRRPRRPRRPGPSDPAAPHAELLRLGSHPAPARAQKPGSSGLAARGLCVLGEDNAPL
Gonadotropin-releasing hormone receptor (Homo sapiens), sequence (P30968 whole entry, looked up): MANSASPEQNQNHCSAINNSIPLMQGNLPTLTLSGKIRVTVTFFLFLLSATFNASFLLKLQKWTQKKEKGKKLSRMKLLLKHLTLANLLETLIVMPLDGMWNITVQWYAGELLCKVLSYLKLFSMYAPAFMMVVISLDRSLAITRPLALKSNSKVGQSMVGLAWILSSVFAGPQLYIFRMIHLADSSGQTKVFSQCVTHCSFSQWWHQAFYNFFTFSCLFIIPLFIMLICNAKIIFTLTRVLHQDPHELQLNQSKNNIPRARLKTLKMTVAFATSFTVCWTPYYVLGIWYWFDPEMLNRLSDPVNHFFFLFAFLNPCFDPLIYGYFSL
Beta-2 adrenergic receptor (Homo sapiens), sequence (P07550 whole entry, looked up): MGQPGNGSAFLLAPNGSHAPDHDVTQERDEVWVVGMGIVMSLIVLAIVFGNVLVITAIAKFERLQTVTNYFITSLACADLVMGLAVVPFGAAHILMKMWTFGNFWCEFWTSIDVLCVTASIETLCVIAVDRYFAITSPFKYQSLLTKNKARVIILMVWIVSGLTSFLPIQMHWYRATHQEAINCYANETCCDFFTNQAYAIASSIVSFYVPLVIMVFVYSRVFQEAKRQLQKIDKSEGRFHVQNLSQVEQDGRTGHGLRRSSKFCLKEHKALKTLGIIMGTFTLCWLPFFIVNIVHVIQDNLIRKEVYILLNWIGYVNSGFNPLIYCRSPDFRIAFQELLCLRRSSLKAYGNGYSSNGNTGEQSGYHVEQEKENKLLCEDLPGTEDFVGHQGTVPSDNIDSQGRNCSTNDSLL
Muscarinic acetylcholine receptor M1 (Homo sapiens), sequence (P11229 whole entry, looked up): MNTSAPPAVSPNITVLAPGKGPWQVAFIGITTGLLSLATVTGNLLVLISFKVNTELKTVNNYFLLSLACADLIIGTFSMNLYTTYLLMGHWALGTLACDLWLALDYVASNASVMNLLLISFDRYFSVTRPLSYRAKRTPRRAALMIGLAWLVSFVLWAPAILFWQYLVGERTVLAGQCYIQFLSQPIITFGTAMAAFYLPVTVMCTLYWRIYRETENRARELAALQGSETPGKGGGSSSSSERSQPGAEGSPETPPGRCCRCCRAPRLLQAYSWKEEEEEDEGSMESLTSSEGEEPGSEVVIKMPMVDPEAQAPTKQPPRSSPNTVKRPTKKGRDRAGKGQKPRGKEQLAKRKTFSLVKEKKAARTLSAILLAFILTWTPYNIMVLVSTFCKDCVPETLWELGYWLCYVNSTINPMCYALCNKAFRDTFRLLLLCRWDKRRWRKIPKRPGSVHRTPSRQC

| Compound | Potency [1] | Potency [2] | Potency [3] | Potency [4] | Potency [5] | Potency [6] | Potency [7] | Potency [8] | Potency [9] | Potency [10] | Potency [11] | Potency [12] | Potency [13] | Potency [14] | Potency [15] | Potency [16] | Potency [17] | Potency [18] | Potency [19] | Potency [20] |
| --- | --- | --- | --- | --- | --- | --- | --- | --- | --- | --- | --- | --- | --- | --- | --- | --- | --- | --- | --- | --- |
| O=C(N[C@H]1N=C(c2ccccc2F)c2cccc3c2N(CC3)C1=O)c1cc2ccccc2[nH]1 | inactive | inactive | inactive | inactive | inactive | inactive | inactive | inactive | inactive | inactive | inactive | inactive | inactive | inactive | inactive | inactive | 8.74 µM (active) | inactive |  |  |
| CCOc1ccc(C(C)(C)COCc2cccc(Oc3ccccc3)c2)cc1 | inactive | inactive | inactive | inactive | inactive | inactive | inactive | inactive | inactive |  | inactive | inactive | inactive | inactive | inactive | inactive | inactive | inactive | inactive |  |
| C=CC(=O)N(C)C | inactive | inactive | inactive | inactive | inactive | inactive | inactive | inactive |  | inactive |  | inactive | inactive | inactive |  | inactive |  | inactive | inactive | inactive |
| CC(Cc1ccccc1)NCCCCl (centres undefined) | inactive | inactive | inactive | inactive | inactive | inactive | inactive | inactive | inactive |  |  | inactive | inactive | inactive | inactive | inactive | inactive | inactive | inactive |  |
| CCOC(=O)NC(C)(C)Cc1ccc(Cl)cc1 | inactive | inactive | inactive | inactive | inactive | inactive | inactive | inactive |  | inactive | inactive | inactive | inactive | inactive |  | inactive | inactive | inactive | inactive | inactive |
| N#CNC#N | inactive | inactive | inactive | inactive | inactive | inactive | inactive | inactive | inactive | inactive | inactive | inactive | inactive | inactive | inactive |  | inactive | inactive | inactive |  |
| ClP(Cl)(Cl)(Cl)Cl | inactive | inactive | inactive | inactive | inactive | inactive | inactive | inactive |  | inactive |  | inactive | inactive | inactive | inactive | inactive | inactive | inactive | inactive | inactive |
| FC(F)OC(F)(F)C(F)Cl (centres undefined) | inactive | inactive | inactive | inactive | inactive | inactive | inactive | inactive | inactive | inactive | inactive |  |  | inactive | inactive | inactive | inactive | inactive | inactive |  |
| COc1cccc([C@@]2(O)CCCC[C@@H]2CN(C)C)c1 | inactive | inactive | inactive | inactive | inactive | inactive | inactive | inactive | inactive |  |  |  |  | inactive | inactive | inactive | inactive |  | inactive |  |
| CCC1(c2ccccc2)C(=O)N=C(O)NC1=O (centres undefined) | inactive | inactive | inactive | inactive | inactive | inactive | inactive | inactive | inactive |  |  |  |  | inactive | inactive | inactive | inactive | inactive | inactive |  |
| O=C(NC(=O)c1c(F)cccc1F)Nc1cc(Cl)c(F)c(Cl)c1F | inactive | inactive | inactive | inactive | inactive | inactive | inactive | inactive | inactive | inactive | inactive | inactive | inactive | inactive |  | inactive | inactive | inactive | inactive |  |
| CCCCCCCCCC(=O)O[C@H]1CC[C@H]2[C@@H]3CCC4=CC(=O)CC[C@@H]4[C@H]3CC[C@]12C | inactive | inactive | inactive | inactive | inactive | inactive | inactive | inactive | inactive | inactive | inactive | inactive | inactive | inactive | inactive | inactive | inactive | inactive |  |  |
| CCOC(=O)NC(=S)Nc1ccccc1NC(=S)NC(=O)OCC | inactive | 54.5 µM (active) | inactive | inactive | inactive | inactive | inactive | inactive | inactive | inactive | inactive | inactive | inactive |  |  | inactive |  | inactive |  |  |
| C1CCNCC1 | inactive | inactive | inactive | inactive | inactive | inactive | inactive | inactive | inactive |  |  | inactive | inactive | inactive | inactive | inactive | inactive | inactive | inactive |  |
| CN1C[C@@H](NS(=O)(=O)N(C)C)C[C@@H]2c3cccc4c3c(cn4C)C[C@H]21 | inactive | inactive | inactive | inactive | inactive | inactive | inactive | inactive | inactive | 0.13 µM (active) | inactive | inactive | inactive | inactive |  | inactive | 3.76 µM (active) | 1.19 µM (active) | inactive |  |
| CSCCCN=C=S | inactive | 61.1 µM (active) | inactive | inactive | inactive | inactive | inactive | inactive |  | inactive | inactive | inactive | inactive | inactive | inactive | inactive | inactive | inactive | inactive | inactive |
